The record followed here is PMC5540273 (PLoS ONE, 2017).

What all share (settings): concentration: 1 μM, replicates: in singlicate; n = 1
Experiment [1] concerns T1, DCAMKL2.
T1 construct: gene DCLK2

For experiment [2], the system named is T2, DCAMKL3.
T2 construct: gene DCLK3

Experiment [3] concerns DDR1.
Experiment [4] has as its system DDR2.
Experiment [5] deals with T3, DLK.
T3 construct: gene MAP3K12

Experiment [6] concerns T4, DMPK2.
T4 construct: gene CDC42BPG

Experiment [7] concerns DMPK.
The test system of experiment [8] is T5, DRAK1.
T5 construct: gene STK17A

Experiment [9] has as its system T6, DRAK2.
T6 construct: gene STK17B

For experiment [10], the system named is DYRK1A.
The test system of experiment [11] is DYRK1B.
For experiment [12], the system named is DYRK2.
The subject of experiment [13] is EGFR.
Experiment [14] relates to EIF2AK1.
The test system of experiment [15] is EPHA1.
Experiment [16] deals with EPHA2.
Experiment [17] concerns EPHA3.
The test system of experiment [18] is EPHA4.
For experiment [19], the system named is EPHA5.
Experiment [20] has as its system EPHA6.
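Note: KINOMEscan kinase panel screen.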

Consider `COCCOCCOc1cc2ncc3c4ccc(C#N)cc4[nH]c3c2cc1OC`, for which the “%Inh” value worked out at 14% in experiment [1]; 66% in experiment [2]; 0% in [3]; 0% in [4]; 71% in [5]; 0% in experiment [6]. Also, the “%Inh” value came to 3% in [7]; 100% in experiment [8]; 100% in experiment [9]; 99% in [10]; 72% in experiment [11]; 70% in [12]. In addition, the “%Inh” value in experiment [13] is reported as 12%; in experiment [14] it was 0%; in experiment [15] it was 15%; in experiment [16] it was 33%; in [17], 0%; in experiment [18], 23%. In addition, the “%Inh” value in [19] amounted to 11%; in experiment [20], 25%.

Consider `CCS(=O)(=O)c1ccc(OC)c(Nc2nccc(-c3c(-c4cccc(NC(=O)c5c(F)cccc5F)c4)nn4ncccc34)n2)c1` [GSK326180], for which the “%Inh” value in experiment [1] was 0%; in experiment [2] it was 1%; in experiment [3], 90%; in experiment [4] it was 8%; in experiment [5], 0%; in experiment [6], 78%. For the same molecule, the “%Inh” value is given as 0% in experiment [7]; 0% in [8]; 1% in experiment [9]; 12% in experiment [10]; 0% in experiment [11]; 16% in [12]. In addition, the “%Inh” value in experiment [13] was 99.3%; in [14] it was 0%; in experiment [15], 23%; in [16] it was 0%; in experiment [17], 12%; in experiment [18], 100%. The “%Inh” value in experiment [19] is given as 0%; in experiment [20], 100%.

On to `Oc1cc(Nc2ccnc3cc(I)ccc23)ccc1F` [GW552771], for which the “%Inh” value was found to be 0% in experiment [1]; 0% in experiment [2]; 14% in [3]; 19% in [4]; 32% in [5]; 0% in [6]. For the same molecule, the “%Inh” value was 0% in experiment [7]; 0% in [8]; 6% in [9]; 36% in experiment [10]; 0% in experiment [11]; 8% in experiment [12]. Moreover, the “%Inh” value worked out at 32% in [13]; 0% in experiment [14]; 94.8% in [15]; 34% in experiment [16]; 48% in experiment [17]; 29% in experiment [18]. Moreover, the “%Inh” value is reported as 0% in [19] and 29% in [20].

For the molecule `Cn1cc(-c2ccc3c(c2)CCN3C(=O)Cc2cccc(F)c2)c2c(N)ncnc21` [GSK2603358], the “%Inh” value was 0% in experiment [1]; 32% in [2]; 69% in [3]; 30% in experiment [4]; 22% in experiment [5]; 50% in [6]. Also, the “%Inh” value is on record as 0% in experiment [7]; 0% in experiment [8]; 0% in [9]; 15% in [10]; 1% in experiment [11]; 4% in experiment [12]. In addition, the “%Inh” value is 35% in [13]; 87% in experiment [14]; 16% in experiment [15]; 0% in experiment [16]; 0% in experiment [17]; 7% in experiment [18]. In addition, the “%Inh” value in experiment [19] is given as 0%; in experiment [20] it was 15%.

Consider `COc1ccc(CNC(=O)NC2CCN(c3ccnc(Nc4ccc(F)cc4)n3)CC2)cc1` [GSK1379788], for which the “%Inh” value in experiment [1] amounted to 0%; in experiment [2] it was 5%; in experiment [3], 0%; in experiment [4], 32%; in [5] it was 34%; in experiment [6], 0%. Moreover, the “%Inh” value in [7], in experiment [8], in experiment [9], in [10], in experiment [11] and in experiment [12] was 0% in each case. Besides, the “%Inh” value in experiment [13] is on record as 13%; in experiment [14] it was 0%; in experiment [15], 7%; in experiment [16], 1%; in [17], 1%; in experiment [18], 0%. For the same molecule, the “%Inh” value in [19] and in [20] was 0% each time.

Regarding `COc1cccc(C2=C(Nc3ccc(Cl)c(C(=O)O)c3)C(=O)NC2=O)c1` [SB-390769], the “%Inh” value in experiment [1] came to 20%; in [2], 1%; in [3] it was 0%; in experiment [4] it was 36%; in [5] it was 0%; in experiment [6], 0%. In addition, the “%Inh” value worked out at 0% in experiment [7]; 100% in experiment [8]; 100% in experiment [9]; 18% in experiment [10]; 100% in [11]; 100% in experiment [12]. The “%Inh” value is given as 24% in experiment [13]; 99.6% in experiment [14]; 1% in experiment [15]; 10% in experiment [16]; 0% in experiment [17]; 0% in experiment [18]. For the same molecule, the entries for the “%Inh” value in experiment [19] and in experiment [20] were 0% and 2%, respectively.

In the case of `Nc1ncc(-c2ccc3nccc(-c4ccncc4)c3c2)cc1S(=O)(=O)N1CCOCC1` [GSK1627798], the “%Inh” value in experiment [1] came to 22%; in [2], 0%; in [3], 0%; in experiment [4] it was 0%; in [5] it was 32%; in experiment [6], 0%. The “%Inh” value in [7] is 0%; in [8], 0%; in experiment [9], 0%; in [10] it was 28%; in experiment [11], 0%; in experiment [12], 21%. For the same molecule, the “%Inh” value stood at 18% in [13]; 0% in experiment [14]; 4% in [15]; 4% in [16]; 0% in [17]; 0% in experiment [18]. For the same molecule, the “%Inh” value in [19] is 0%; in experiment [20], 5%.

`Nc1ncnc2c1nc(-c1ccccc1)n2-c1ccccc1` [SKF-97293]: the “%Inh” value in experiment [1] turned out to be 0%; in [2], 3%; in experiment [3] it was 6%; in experiment [4], 41%; in [5] it was 23%; in [6], 0%. Besides, the “%Inh” value in [7] is on record as 6%; in experiment [8] it was 0%; in experiment [9], 0%; in experiment [10] it was 6%; in experiment [11] it was 6%; in experiment [12], 25%. Also, the “%Inh” value in [13] came out at 7%; in experiment [14], 20%; in [15], 22%; in experiment [16] it was 0%; in experiment [17], 0%; in experiment [18], 30%. In addition, the “%Inh” value in experiment [19] came out at 13%; in experiment [20], 28%.

In the case of `COc1cc(Nc2nccc(-c3c(-c4cccc(NC(=O)c5c(F)cccc5F)c4)nn4ccccc34)n2)cc(OC)c1OC` [GSK323521], the “%Inh” value is given as 11% in experiment [1]; 11% in experiment [2]; 90.3% in experiment [3]; 61% in experiment [4]; 3% in [5]; 49% in experiment [6]. In addition, the “%Inh” value in [7] was 9%; in experiment [8] it was 0%; in experiment [9], 0%; in experiment [10], 13%; in [11] it was 0%; in experiment [12], 0%. Also, the “%Inh” value in [13] was 38%; in experiment [14], 39%; in experiment [15] it was 12%; in [16] it was 16%; in [17], 0%; in experiment [18], 0%. The “%Inh” value in experiment [19] is recorded as 21%; in experiment [20], 3%.
